Data from the supplement of paper PMC10849652.
About 7,900 targets were measured; listed, in parts, are those with a hit and a random draw of the rest. About 0.6% of all pairs of compound and target were hits. Values without a mark were called inactive.

How the values were obtained:
Assay in all cases: log2 fold change, soluble protein after heating vs DMSO (PISA); higher = thermal stabilisation; K562 cells, 10 uM, 30 min; active = over 0.2 and 3.5 SD of the protein, either way, in both replicates (recomputed)
[1] = compound: CC1=C(C=C(C=C1)NC(=O)C2=CC(=CC=C2)C(C)(C)C#N)NC3=CC4=C(C=C3)N=CN(C4=O)C
In short: (§1)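 Quantification of soluble protein used TMTpro 16plex LC-MS/MS, with channel sums equalised. Samples were the supernatant after 21,000xg for 90 min of pooled aliquots from K562 cells (2×10^6 cells/mL) treated with 10 μM compound for 30 min, heated for 3 min over 48°C-58°C, and extracted in PBS with 0.5% NP-40 at 4°C. Values, from duplicates, describe thermal stability against control samples on a log2 fold-change scale.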

[2] = compound: CC1=C(C=C(C=C1)NC(=O)C2=CC(=CC=C2)N(C)C)NC(=O)C3=CC=C(C=C3)O
In short: as §1

[3] = compound: CC1=CC=C(C=C1)SC2=C3C=C(SC3=CN=C2)C(=O)N
In short: as §1

[4] = compound: CC1=NC(=CC=C1)C2=C(N=C(N2)C(C)(C)C)C3=CC4=NC=CN=C4C=C3
In short: as §1

Nexturastat A = compound: CCCCN(Cc1ccc(C(=O)NO)cc1)C(=O)Nc1ccccc1 [Nexturastat A]
In short: as §1

vemurafenib = compound: CCCS(=O)(=O)Nc1ccc(F)c(C(=O)c2c[nH]c3ncc(-c4ccc(Cl)cc4)cc23)c1F [vemurafenib]
In short: as §1

[5] = compound: CCCS(=O)(=O)Nc1ccc(F)c(C(=O)c2c[nH]c3ncc(Cl)cc23)c1F
In short: as §1

[6] = compound: CCCc1cc(C)[nH]c(=O)c1CNC(=O)c1cc(-c2ccnc(N3CCN(C)CC3)c2)cc2c1cnn2C(C)C
In short: as §1

givinostat = compound: CCN(CC)Cc1ccc2cc(COC(=O)Nc3ccc(C(=O)NO)cc3)ccc2c1 [givinostat]
In short: as §1

barasertib = compound: CCN(CCCOc1ccc2c(Nc3cc(CC(=O)Nc4cccc(F)c4)[nH]n3)ncnc2c1)CCOP(=O)(O)O [barasertib]
In short: as §1

[7] = compound: CC[C@@H]1C(=O)N(C)c2cnc(Nc3ccc(C(=O)NC4CCN(C)CC4)cc3OC)nc2N1C1CCCC1
In short: as §1

volasertib = compound: CC[C@@H]1C(=O)N(C)c2cnc(Nc3ccc(C(=O)N[C@H]4CC[C@H](N5CCN(CC6CC6)CC5)CC4)cc3OC)nc2N1C(C)C [volasertib]
In short: as §1

[8] = compound: CC[C@H](C)N1C=C(C2=C(C=C(C=C21)C3=CN=C(C=C3)N4CCNCC4)C(=O)NCC5=C(C=C(NC5=O)C)C)C
In short: as §1

epoxomicin = compound: CC[C@H](C)[C@@H](C(=O)N[C@@H]([C@@H](C)O)C(=O)N[C@@H](CC(C)C)C(=O)[C@]1(CO1)C)NC(=O)[C@H]([C@@H](C)CC)N(C)C(=O)C [epoxomicin]
In short: as §1

[9] = compound: CCn1c(C(=O)N(C2CC2)C2CC2)cc2c3c(ncn3C)c(Nc3cc(C)n(C)n3)nc21
In short: as §1

[10] = compound: CCn1cc(-c2ccnc3[nH]c(-c4cccc(CN(C)C)c4)cc23)c(-c2ccc(NC(=O)N(C)C)cc2)n1
In short: as §1

[11] = compound: CN(C)CC(=O)Nc1ccc2[nH]c(=O)c3ccccc3c2c1
In short: as §1

rosiglitazone = compound: CN(CCOC1=CC=C(C=C1)C[C@H]2C(=O)NC(=O)S2)C3=CC=CC=N3 (racemic) [rosiglitazone]
In short: as §1

[12] = compound: CN1C2=C(C3=C1C(=O)N(N=C3)CC4=CC(=CC=C4)N)SC(=C2)S(=O)C
In short: as §1

[13] = compound: CN1CCC(CNc2ccc3ncc(-c4cccc(OC(F)(F)F)c4)n3n2)CC1
In short: as §1

Sequence of UniProt Q6GMV3 (Q6GMV3 whole entry, looked up): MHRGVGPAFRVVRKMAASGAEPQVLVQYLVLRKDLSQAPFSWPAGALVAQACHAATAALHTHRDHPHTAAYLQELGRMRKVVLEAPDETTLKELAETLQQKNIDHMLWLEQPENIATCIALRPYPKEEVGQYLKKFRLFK
Sequence of UniProt O15162 (O15162 whole entry, looked up): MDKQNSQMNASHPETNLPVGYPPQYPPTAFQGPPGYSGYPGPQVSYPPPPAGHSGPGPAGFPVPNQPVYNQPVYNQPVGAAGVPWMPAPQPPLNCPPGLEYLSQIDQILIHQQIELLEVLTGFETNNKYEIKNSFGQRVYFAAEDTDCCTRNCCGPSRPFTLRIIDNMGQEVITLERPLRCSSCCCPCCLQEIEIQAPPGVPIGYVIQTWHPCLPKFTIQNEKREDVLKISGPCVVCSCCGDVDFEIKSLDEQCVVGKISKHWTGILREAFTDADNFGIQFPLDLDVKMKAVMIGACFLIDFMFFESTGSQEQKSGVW
Sequence of UniProt Q9NR12 (Q9NR12 whole entry, looked up): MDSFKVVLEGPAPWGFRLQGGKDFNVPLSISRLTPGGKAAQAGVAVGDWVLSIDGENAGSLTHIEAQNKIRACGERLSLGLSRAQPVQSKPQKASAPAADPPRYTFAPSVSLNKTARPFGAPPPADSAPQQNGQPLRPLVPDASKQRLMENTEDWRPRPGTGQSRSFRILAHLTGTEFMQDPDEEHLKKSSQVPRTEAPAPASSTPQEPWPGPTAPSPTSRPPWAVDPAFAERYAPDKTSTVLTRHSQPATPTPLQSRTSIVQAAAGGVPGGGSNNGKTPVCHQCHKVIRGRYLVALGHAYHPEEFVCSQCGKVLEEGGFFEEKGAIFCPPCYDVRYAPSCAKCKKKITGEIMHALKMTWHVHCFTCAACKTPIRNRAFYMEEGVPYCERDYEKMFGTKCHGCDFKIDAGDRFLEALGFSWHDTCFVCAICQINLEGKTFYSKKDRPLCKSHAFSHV
Sequence of UniProt Q96A00 (Q96A00 whole entry, looked up): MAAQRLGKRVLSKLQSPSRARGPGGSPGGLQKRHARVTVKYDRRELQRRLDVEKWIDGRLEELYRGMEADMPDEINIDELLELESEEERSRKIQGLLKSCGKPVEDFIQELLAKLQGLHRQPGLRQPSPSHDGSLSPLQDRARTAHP
Sequence of UniProt Q7RTV0 (Q7RTV0 whole entry, looked up): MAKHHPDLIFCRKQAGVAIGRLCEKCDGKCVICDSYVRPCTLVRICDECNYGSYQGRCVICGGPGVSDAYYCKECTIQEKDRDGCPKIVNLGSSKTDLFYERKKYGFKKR
Sequence of UniProt Q8IZL8 (Q8IZL8 whole entry, looked up): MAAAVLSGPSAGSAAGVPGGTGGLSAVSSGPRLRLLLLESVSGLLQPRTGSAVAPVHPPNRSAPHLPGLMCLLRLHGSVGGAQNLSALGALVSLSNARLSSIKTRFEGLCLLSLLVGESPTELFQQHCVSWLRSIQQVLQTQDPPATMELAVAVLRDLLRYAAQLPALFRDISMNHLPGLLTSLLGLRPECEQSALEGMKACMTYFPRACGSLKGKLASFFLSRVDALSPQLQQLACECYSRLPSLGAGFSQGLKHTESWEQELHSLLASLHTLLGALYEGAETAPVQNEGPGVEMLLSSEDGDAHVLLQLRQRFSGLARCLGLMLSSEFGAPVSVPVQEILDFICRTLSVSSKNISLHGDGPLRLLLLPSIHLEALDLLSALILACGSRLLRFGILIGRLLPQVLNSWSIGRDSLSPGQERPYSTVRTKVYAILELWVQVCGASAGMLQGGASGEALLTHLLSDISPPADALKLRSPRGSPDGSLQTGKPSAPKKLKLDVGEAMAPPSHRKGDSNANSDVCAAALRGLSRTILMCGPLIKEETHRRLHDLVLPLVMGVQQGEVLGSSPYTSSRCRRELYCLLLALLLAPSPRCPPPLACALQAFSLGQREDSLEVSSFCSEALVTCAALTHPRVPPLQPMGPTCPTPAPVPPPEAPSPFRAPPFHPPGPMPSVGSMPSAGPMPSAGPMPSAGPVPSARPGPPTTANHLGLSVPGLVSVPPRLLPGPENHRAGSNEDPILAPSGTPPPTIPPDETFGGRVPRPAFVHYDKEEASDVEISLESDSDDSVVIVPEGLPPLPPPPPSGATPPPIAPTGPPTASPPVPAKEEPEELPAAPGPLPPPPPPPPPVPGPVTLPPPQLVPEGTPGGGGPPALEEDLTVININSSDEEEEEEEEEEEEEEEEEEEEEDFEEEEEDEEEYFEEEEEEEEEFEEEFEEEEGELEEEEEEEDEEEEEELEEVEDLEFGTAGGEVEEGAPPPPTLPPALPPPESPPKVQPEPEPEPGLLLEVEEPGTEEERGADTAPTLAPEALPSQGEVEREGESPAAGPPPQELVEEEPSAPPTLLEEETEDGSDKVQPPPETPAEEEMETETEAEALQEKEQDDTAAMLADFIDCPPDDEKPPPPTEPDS
Sequence of UniProt Q9Y3E5 (Q9Y3E5 whole entry, looked up): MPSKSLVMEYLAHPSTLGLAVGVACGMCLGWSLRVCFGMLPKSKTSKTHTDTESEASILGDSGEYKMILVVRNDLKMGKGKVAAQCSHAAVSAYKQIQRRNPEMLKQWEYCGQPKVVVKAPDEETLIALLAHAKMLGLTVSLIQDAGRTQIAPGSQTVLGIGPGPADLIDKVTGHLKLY

| Target | log2 fold change [1] | log2 fold change [2] | log2 fold change [3] | log2 fold change [4] | log2 fold change (Nexturastat A) | log2 fold change (vemurafenib) | log2 fold change [5] | log2 fold change [6] | log2 fold change (givinostat) | log2 fold change (barasertib) | log2 fold change [7] | log2 fold change (volasertib) | log2 fold change [8] | log2 fold change (epoxomicin) | log2 fold change [9] | log2 fold change [10] | log2 fold change [11] | log2 fold change (rosiglitazone) | log2 fold change [12] | log2 fold change [13] |
| --- | --- | --- | --- | --- | --- | --- | --- | --- | --- | --- | --- | --- | --- | --- | --- | --- | --- | --- | --- | --- |
| PDLIM7 (UniProt Q9NR12) | 0.02 | -0.029 | -0.002 | 0.046 | -0.016 | 0.026 | 0.032 | 0.001 | 0.05 | 0.032 | -0.084 | -0.24 (active) | 0.012 | 0.013 | -0.053 | -0.064 | 0.039 | 0.039 | 0.023 | -0.021 |
| PHF5A (UniProt Q7RTV0) | -0.019 | -0.046 | -0.023 | -0.012 | -0.017 | -0.075 | -0.064 | 0.021 | -0.075 | -0.032 | 0.013 | 0.065 | -0.061 | 0.051 | 0.014 | 0.087 | -0.063 | -0.062 | -0.017 | 0.017 |
| PLSCR1 (UniProt O15162) | 0.13 | 0.06 | 0.025 | -0.002 | 0.008 | -0.05 | 0.088 | -0.101 | -0.033 | -0.104 | 0.025 | -0.1 | -0.069 | -0.022 | 0.013 | 0.053 | 0.037 | -0.033 | -0.02 | 0.044 |
| PTRHD1 (UniProt Q6GMV3) | -0.051 | -0.098 | 0.017 | 0.022 | 0.074 | 0.059 | -0.024 | -0.024 | -0.008 | 0.034 | 0.106 | 0.037 | -0.028 | 0.415 (active) | 0.064 | 0.086 | -0.056 | 0.048 | 0.019 | 0.078 |
| PTRH2 (UniProt Q9Y3E5) | 0.009 | -0.007 | 0.032 | 0.144 | -0.078 | -0.05 | -0.009 | -0.025 | -0.064 | -0.022 | -0.004 | -0.09 | 0.013 | -0.018 | -0.003 | -0.067 | 0.057 | 0.001 | -0.042 | 0.018 |
| PPP1R14A (UniProt Q96A00) | -0.002 | -0.04 | 0.004 | 0.051 | -0.006 | -0.005 | -0.054 | 0.062 | -0.004 | 0.013 | 0.002 | 0.051 | 0 | 0.058 | -0.023 | -0.067 | -0.04 | 0.016 | -0.027 | -0.091 |
| PRKCG (UniProt P05129) | 0.085 | -0.117 | -0.058 | 0.021 | -0.08 | -0.041 | 0.034 | 0.019 | -0.316 | -0.094 | -0.253 | -0.062 | 0.058 | 0.086 | -0.078 | -0.117 | 0.058 | 0.044 | 0.093 | -0.176 |
| PELP1 (UniProt Q8IZL8) | -0.048 | 0.044 | 0.034 | -0.02 | 0.15 | -0.01 | -0.038 | -0.006 | 0.039 | -0.085 | 0.056 | 0.017 | -0.002 | -0.004 | -0.01 | 0.047 | -0.009 | 0.017 | 0.006 | 0.021 |
